For six compounds, Potency, outcome and max response results are on record in PubChem BioAssay (NCATS).

Where “and” joins values, the source holds several entries; their conditions need not be identical. Equal entries are not always repeated. A number with no mark means an inactive call. Results filed as inconclusive are left out. Calls of active or inactive are those of the source. Unless noted, the call rests on the fitted dose curve; in most records, active means well fitted curve in the direction sought with a large enough effect; inconclusive means small, poorly fitted or top-dose-only effect, or another doubt; inactive means no such curve, though single readings can be large; an effect the other way counts as inactive or inconclusive. Where only a bound is given, the exact number is not on record here.

A short description of assay [1]: Cell Viability - HUV-EC-C (AID 542). Further: nearly all actives have a fitted effect of over 35% in size. Further: potency means the concentration at half of the fitted maximal effect. To be noted: HUV-EC-C endothelial cell viability, qHTS; series mostly up to 92.2 µM. In a few lines:
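qHTS cytotoxicity: HUV-EC-C, 1000 cells/well, 5 hr settle, compound 40 hr 37 °C, CellTiter-Glo, luminescence. AC50 via Hill equation.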
In general terms: Quantitative high-throughput screening tests each substance at several concentrations.

Assay [2] can be described thus: Cellular Toxicity (caspase-3) HepG2 (AID 654).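 Further: cells exposed to compound for 16 hours before reading; 0% = DMSO alone and 100% = caspase signal from 100 µM tamoxifen.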 The following applies: HepG2 caspase-3 activation, luminescence; series mostly up to 92.2 µM. In a few lines: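 Cells plated 5 hr at 37 °C, compound added, incubated 16 hr at 37 °C. Caspase-Glo 3/7 reagent followed, 20 min at room temperature, then luminescence read. Activation scored as signal increase; AC50 from Hill fit.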

Assay [3] in a line: Cellular Toxicity (caspase-3) HUV-EC-C (AID 656). To be noted: HUV-EC-C cells, caspase-3 activation (apoptosis); series mostly up to 92.2 µM. In a few lines:
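Luminescent caspase-3/7 activation (aminoluciferin substrate cleavage) in HUV-EC-C cells after 16 hr compound exposure, 37°C. Signal normalized to DMSO basal and 100 uM tamoxifen as 100%; AC50 from concentration-response fitted with the Hill equation.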

Assay [4] in a line: Cellular Toxicity (caspase-3) SHSY5Y (AID 657). To be noted: SH-SY5Y caspase-3 activation; series mostly up to 91.7 µM. In a few lines: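 Luminescent caspase-3/7 readout (aminoluciferin release) in SH-SY5Y cells after 16 h compound exposure in complete medium. Activity scaled between DMSO basal and 10 uM staurosporine as 100%; concentration-response fitted to Hill equation for AC50.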

Assay [5] is described as follows: Cellular Toxicity (caspase-3) Mesangial (AID 660).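 Further: combined caspase 3 and 7 activity read by Caspase-Glo luminescence.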 The following applies: mesangial cells, normalized: DMSO 0%, 100 µM tamoxifen 100%; series mostly up to 91.7 µM. In a few lines: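 Mesangial cells, 1000/well, 5 h settle at 37 °C; compound 16 h, 37 °C; Caspase-Glo 3/7 reagent 20 min RT; luminescence. Norm.: DMSO = 0%, tamoxifen 100 uM = 100%. AC50, Hill fit.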
Assay [6] in a line: Cellular Toxicity (caspase-3) SK-N-SH (AID 661). The following applies: SK-N-SH caspase-3 activation, qHTS, DMSO as zero, staurosporine as full; series mostly up to 91.7 µM. In a few lines: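 Human neuroblastoma SK-N-SH, 1500 cells/well, 5 hr pre-incubation, then compound 16 hr, 37 °C. Caspase-Glo 3/7 reagent, 1 hr RT, luminescence. Norm. to DMSO/10 uM staurosporine; Hill-fit AC50.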

Assay [7] in a line: Cellular Toxicity (caspase-3) H-4-II-E (AID 663). To be noted: H-4-II-E rat hepatoma; Potency: caspase-3 activation; series mostly up to 92.2 µM. In a few lines: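 Rat hepatoma H-4-II-E cells (1500/well) plated 5 hr, then exposed to compound titrations for 16 hr at 37 °C. Caspase-Glo 3/7 luminescence read after 20 min at RT; data normalized to DMSO and 100 uM tamoxifen, AC50 from Hill fits.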

The nature of assay [8]: Cellular Toxicity (caspase-3) N2a (AID 665).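 Further: compound exposure lasted 16 h at 37 °C before readout.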 The following applies: N2a cells, luminescence, normalized: DMSO 0%, 10 µM staurosporine 100%; series mostly up to 92.2 µM. The essentials:
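N2a cells, 1500/well, 5 h settle at 37 °C; cpd 16 h, 37 °C; Caspase-Glo 3/7, 1 h RT; luminescence. Norm: DMSO = 0, 10 uM staurosporine = 100%. AC50, Hill fit.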

The nature of assay [9]: Cellular Toxicity (caspase-3) NIH 3T3 (AID 666).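 Further: 0% = DMSO basal and 100% = 100 µM tamoxifen stimulation.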 To be noted: NIH 3T3 caspase-3 activation, apoptosis/toxicity, 0% DMSO, 100% is 100 µM tamoxifen; series mostly up to 92.2 µM. The essentials:
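Luminescence from aminoluciferin released by caspase-3/7 cleavage of a peptide substrate served as read-out. Mouse fibroblast NIH 3T3 cells were exposed to compounds over a concentration range for 16 hours, and AC50 values came from standard Hill modelling.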

Assay [10] in a line: Cellular Toxicity (caspase-3) Renal Proximal Tubule (AID 667).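 Further: cells exposed to compound for 16 hours at 37 °C before detection.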 To be noted: renal proximal tubule cells, primary cells freshly taken from rat; Potency: caspase-3 activation; series mostly up to 91.7 µM. In a few lines: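 Luminescent caspase 3/7 signal from peptide-aminoluciferin cleavage measures apoptosis in freshly isolated rat kidney proximal tubule cells after 16 h compound exposure. Concentration-response data are normalized to DMSO and 10 uM staurosporine, and AC50 values come from Hill equation fits.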

Assay [11] can be described thus: MultiTox-Fluor Cytotoxicity Assay - LYMP1-001 - Dead Cells (AID 946).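 Further: 0% = DMSO and 100% = tetraoctylammonium bromide.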 The following applies: LYMP1-001 lymphoblastoid cells, dead-cell protease fluorescence; series mostly up to 92.2 µM. In a few lines: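 In this qHTS, 15 uM tetraoctylammonium bromide defined 100% and DMSO defined basal activity. Lymphoblastoid cells (LYMP1-001, 2500 per well) received compound for 16 hr at 37 C before a fluorogenic dead-cell substrate readout at 485/520 nm.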

Assay [12] is described as follows: MultiTox-Fluor Cytotoxicity Assay - LYMP1-003 - Dead Cells (AID 961).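 Further: 0% = DMSO and 100% = tetraoctylammonium bromide; nearly all actives have a fitted effect of over 70% in size.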 To be noted: LYMP1-003 lymphoblastoid cells, dead-cell protease fluorescence; series mostly up to 92.2 µM. The essentials:
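Acute toxicity is scored as increased dead-cell protease activity in human lymphoblastoid LYMP1-003 cells after 16 h compound exposure in complete culture medium. Activity is normalized to DMSO basal and 15 uM tetraoctylammonium bromide as full response.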

Assay [13] in a line: MultiTox-Fluor Cytotoxicity Assay - LYMP1-003 - Live Cells (AID 962).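 Further: 0% = DMSO only and full loss = 92 µM tetraoctylammonium bromide; cytotoxic hits lower the live-cell protease signal.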 To be noted: LYMP1-003 lymphoblastoid cells, MultiTox-Fluor live-cell protease fluorescence; series mostly up to 92.2 µM. The essentials:
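qHTS, 1536-well; 2500 cells/well LYMP1-003; 5 hr 37 C settle; cpd 16 hr 37 C; MultiTox-Fluor reagent 60 min RT; live-cell protease fluor. 405/510; Hill-fit AC50; tetraoctylammonium bromide pos. ctrl.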

Assay [14] is described as follows: qHTS Assay for Identification of Small Molecule Inducers of Hypoxia Response (AID 2120; active means well fitted curve in the direction sought with a large enough effect in the signal ratio, with a control signal flat, not every such curve was filed as active; the % refers to the signal ratio; further: 0% is about no effect). To be noted: hypoxia response reporter cells, beta-lactamase ratio readout; series mostly up to 104 µM. In a few lines: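 ME-180 HRE-bla cells plated in Opti-MEM/0.5% dialyzed FBS, rested 4-5 h, then dosed with compound titrations by pin tool. After 17 h at 37 degrees C, CCF4 dye loaded 2.5 h at RT; 460/530 nm ratio gave %Activity and AC50.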

The target of assay [15] is Peroxisome proliferator-activated receptor alpha (Homo sapiens) (UniProt Q07869). Briefly: qHTS assay for small molecule agonists of the peroxisome proliferator-activated receptor alpha (PPARalpha) signaling pathway (AID 651778). Further: % of control where 0% means no effect. To be noted: PathHunter PPARalpha complementation, chemiluminescence, 6 h; max response: active compounds read high. In a few lines:
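Enzyme-fragment complementation assay in which ligand-bound PPARalpha translocates and forms an active enzyme that generates chemiluminescence. Cells were plated overnight, exposed to compound for 6 hr at 37 C, and then given detection reagent for 60 min at room temperature.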

Assay [16] is described as follows: qHTS assay for cell viability of the p53RE-bla HCT-116 cell line (AID 743292). Further: nearly all actives have a fitted effect of over 55% in size. Further: potency means the concentration at half of the fitted maximal effect. To be noted: p53RE-bla HCT-116 viability, ATP luminescence, 16 h; series mostly up to 95 µM. In a few lines:
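Compound-exposed HCT-116 (p53RE-bla) cells, 4,000 per well, were kept 16 h at 37 C following a 5 h preincubation. Cell number was estimated from total ATP by CellTiter-Glo luminescence read after 30 min at room temperature.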

A short description of assay [17]: Cell Viability - MRC5 (AID 434; calls by dose curve;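 further: potency means the concentration at half of the fitted maximal effect; potency reflects cytotoxicity seen as loss of intracellular ATP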). The following applies: MRC5 lung fibroblast viability, qHTS. The essentials:
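MRC5 normal human lung fibroblasts, 1500 cells/well, exposed to compound for 40 hr at 37 C. Cellular ATP was read by CellTiter-Glo luminescence; data normalized to DMSO and 100 uM tamoxifen, with AC50 from Hill fits.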

A short description of assay [18]: Cell Viability - LYMP1-003 - Assay at 24 hr (AID 963).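 Further: plate controls were DMSO only for no effect and tetraoctylammonium bromide positive control for full effect.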 To be noted: LYMP1-003 lymphoblastoid cell viability; series mostly up to 92.2 µM. In a few lines: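 Cells seeded at 2500/well, 5 hr at 37 C; compounds added; 24 hr at 37 C; CellTiter-Glo added, 30 min room temperature; luminescence read. Decrease in ATP taken as cytotoxicity, AC50 from Hill modelling.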
The nature of assay [19]: Cell Viability - LYMP1-002 - Assay at 24 hr (AID 993). Further: on the % scale 0 is the no-effect control and ±100 the full control effect. The following applies: LYMP1-002 lymphoblastoid cells viability; series mostly up to 92.2 µM. The essentials: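 Cells plated 2500/well, 5 hr 37 C; compounds added, 24 hr 37 C; CellTiter-Glo added, 30 min RT; luminescence read. Tetraoctylammonium bromide positive control. Hill-equation AC50.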
A short description of assay [20]: qHTS assay for small molecule agonists of the antioxidant response element (ARE) signaling pathway measured by Nrf2-dependant transcriptional activity - cell viability counter screen (AID 720653; active means well fitted curve in the direction sought with a large enough effect in the repeat runs; an effect the other way counts as inactive or inconclusive; further: on the % scale 0 is the no-effect control and ±100 the full control effect). To be noted: ARE-bla HepG2 viability, CellTiter-Glo ATP luminescence, 16 h; max response: active compounds read low. In a few lines:
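ARE-bla HepG2 cells treated with compounds for 16 h at 37C; this counter screen measures viability as intracellular ATP by CellTiter-Glo luminescence after 30 min at room temperature.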

Chain of Peroxisome proliferator-activated receptor alpha (Homo sapiens) (Q07869 whole entry, looked up, the tested form may be a part): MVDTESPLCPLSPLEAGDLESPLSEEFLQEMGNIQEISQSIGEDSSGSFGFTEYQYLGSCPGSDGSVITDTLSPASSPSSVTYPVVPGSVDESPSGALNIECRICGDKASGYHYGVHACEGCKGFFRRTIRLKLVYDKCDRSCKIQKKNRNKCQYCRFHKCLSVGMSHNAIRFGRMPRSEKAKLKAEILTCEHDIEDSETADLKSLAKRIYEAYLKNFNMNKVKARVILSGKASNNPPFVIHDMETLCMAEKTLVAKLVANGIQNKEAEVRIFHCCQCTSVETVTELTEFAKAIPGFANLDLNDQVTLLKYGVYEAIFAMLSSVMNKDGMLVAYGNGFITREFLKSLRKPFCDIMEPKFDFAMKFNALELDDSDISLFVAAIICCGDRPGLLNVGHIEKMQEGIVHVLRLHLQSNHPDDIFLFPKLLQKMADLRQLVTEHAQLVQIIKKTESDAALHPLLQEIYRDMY

Consider `Cc1c(C(=O)O)c(O)cc2c1C(=O)c1c(O)c([C@H]3O[C@H](CO)[C@@H](O)[C@H](O)[C@H]3O)c(O)c(O)c1C2=O`, for which the Potency in assay [1] was 31.6 µM (active); in assay [16] it was 44.7 µM (active). Moreover, the Potency entry in assay [2], in [3], in assay [4], in [7], in assay [10] and in assay [11] was “inactive” each time. The Potency entry in assay [12], in assay [13] and in assay [14] was “inactive” in each case. The call in assay [5], in assay [6], in assay [8] and in assay [9] was inactive. Moreover, the max response in assay [15] was -8.63%.
With `O=C1OC(=O)c2ccccc21`, the Potency in [17] is more than 92 µM. In addition, the Potency entry in [1], in assay [2], in assay [3], in [4], in assay [7] and in [10] was “inactive” in each case. For the same compound, the Potency result in assay [11], in assay [12], in [13], in assay [18], in [19] and in assay [14] was “inactive” each time. In addition, the Potency result in assay [16] was “inactive”. Besides, the outcome in assay [5], in assay [6], in assay [8] and in [9] was inactive. Further, the max response is 5.7% in [15] and -7.68% in [20].
Turning to `CC(/C=C/C=C(C)/C=C/C(=O)O)=C\C=C\C=C(C)\C=C\C=C(C)\C=C\C(=O)O`, the Potency in assay [17] was more than 92 µM. Also, the Potency result in assay [1], in assay [2], in assay [3], in [4], in assay [7] and in assay [10] was “inactive” throughout. The Potency entry in assay [11], in assay [12], in [13], in assay [18], in assay [19] and in assay [14] was “inactive” throughout. Also, the Potency entry in assay [16] was “inactive”. For the same compound, the result in [5], in assay [6] and in assay [8] was inactive. Further, the results for the max response in [15] and in [20] were -2.62% and -1.24%, respectively.
Turning to `C=CC(=O)CC`, the Potency in assay [17] is more than 92 µM. For the same compound, the Potency entry in assay [1], in assay [2], in [3], in assay [4], in assay [7] and in assay [10] was “inactive” each time. Further, the Potency result in assay [11], in [12], in assay [13], in assay [18], in [19] and in [14] was “inactive” throughout. In assay [16], the Potency entry was “inactive”. In addition, the outcome in assay [5], in [6], in assay [8] and in assay [9] was inactive. Also, the max response in [15] was 8.86%; in [20], -0.839%.
`Brc1cc(Oc2cc(Br)c(Br)c(Br)c2Br)c(Br)c(Br)c1Br`: in [17], the Potency was more than 92 µM. For the same compound, the Potency result in assay [1], in assay [2], in [3], in [4], in [7] and in [10] was “inactive” throughout. Moreover, the Potency result in assay [11], in assay [12], in assay [13], in assay [18], in [19] and in assay [14] was “inactive” each time. Further, in assay [16], the Potency result is “inactive”. Moreover, the compound was called inactive in [5], in [6], in [8] and in assay [9]. Also, the max response in [15] was -7.16% and 0.47%; in assay [20], 3.78% and -22.3%.
Turning to `CCN(CC)c1ccc(N)cc1`, the Potency entry in assay [1], in assay [2], in assay [3], in assay [7], in [10] and in assay [12] was “inactive” each time. In addition, the Potency entry in assay [13], in assay [18], in assay [19], in assay [14] and in assay [16] was “inactive” each time. In addition, the outcome in [5], in assay [6], in assay [8] and in assay [9] was inactive. In addition, in [15], the max response was -0.774%.
